Screens from PubChem.
CYP2C9 act: CYP2C9 (human) activation | recombinant CYP2C9, luciferin-H conversion, luminescence; active compounds read high; factor 1 = untreated enzyme, 0 = blocked | activation factor at 5 µM | hit rate 1.4% among 96,000 | AID 1024;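 active = activation factor of 2 or more for CYP2C9 at a 5 µM dose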;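 note: 0 = sulfaphenazole-blocked wells and 1 = vehicle-only wells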
PLAP activator: activates human placental alkaline phosphatase; AID 696; purified PLAP enzyme, luminescent substrate read-out; active compounds read high; activation fold at 20 µM; hit rate 1.2% among 96,000; P05187; in the data active = activation fold above about 2
CYP2C19 inhib: human CYP2C19 inhibition; hit rate 21% among 96,000; inhibition, % at 5 µM; CYP2C19 Supersomes, luciferin-H EGE luminescence, 30 min;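 active = CYP2C19 inhibition above a set limit at 5 µM in the primary screen, cut at about 50% in these data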;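 note: plate controls were negative control wells for no effect and 2.5 mM tranylcypromine positive control for full effect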
Target sequence (P33261 whole entry, looked up): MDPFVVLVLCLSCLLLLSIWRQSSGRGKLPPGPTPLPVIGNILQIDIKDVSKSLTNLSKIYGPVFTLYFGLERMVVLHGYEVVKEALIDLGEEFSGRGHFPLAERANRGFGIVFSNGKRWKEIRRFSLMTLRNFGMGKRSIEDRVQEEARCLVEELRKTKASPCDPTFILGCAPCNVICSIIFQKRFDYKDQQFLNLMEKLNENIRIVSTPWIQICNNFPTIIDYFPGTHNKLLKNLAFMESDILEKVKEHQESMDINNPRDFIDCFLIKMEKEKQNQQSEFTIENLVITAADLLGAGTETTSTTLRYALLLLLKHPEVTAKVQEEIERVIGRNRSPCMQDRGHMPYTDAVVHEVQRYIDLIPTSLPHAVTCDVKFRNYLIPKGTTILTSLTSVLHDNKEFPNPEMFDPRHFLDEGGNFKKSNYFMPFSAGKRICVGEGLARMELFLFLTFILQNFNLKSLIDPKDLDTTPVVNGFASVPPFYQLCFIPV
CYP2C19 activ: cytochrome P450 2C19 (human) activation | recombinant CYP2C19, luciferin-H EGE luminescence; active compounds read high; 0 = fully inhibited enzyme, 1 = untreated enzyme | activation factor at 5 µM | P33261 | 96,000 tested, under 10 active;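 active = activation factor of at least 2 at 5 µM in the primary screen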;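 note: 0 = wells with 2.5 mM tranylcypromine and 1 = vehicle-only wells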
CYP2C9 inh: inhibitors of human CYP2C9; CYP2C9 Supersomes, luciferin-H conversion, luminescence; P11712; inhibition, % at 5 µM; hit rate 20% among 96,000;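 active = blocking of liver enzyme CYP2C9 beyond about 50% at 5 µM, limit read from the data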
Active calls of the source: *. Most compounds without a hit are left out; they make up all but 31% or so of the library.

SMILES | CYP2C9 act | PLAP activator | CYP2C19 inhib | CYP2C19 activ | CYP2C9 inh
CC(SC1=NCCS1)C(=O)Nc1nnc(-c2ccc(Br)cc2)s1 (centres undefined) | 0.4 | 1.5 | -18 | 1.2 | 57*
COc1cccc(C2=CC(c3ccccc3)n3nnnc3N2)c1 (centres undefined) | 0.2 | 0.8 | 82* | 0.2 | 79*
O=c1c2c3nc4ccccc4nc3n(-c3cccc(F)c3)c2ncn1Cc1ccc2c(c1)OCO2 | 1 | 1.2 | -2 | 1 | 0
CC(C)NC(=O)Cn1c(SCC(=O)N2CCc3ccccc3C2)nc2ccccc21 | 0.6 | 0.9 | 30 | 0.7 | 40
CCOc1ccccc1-c1nc(-c2ccc(C)nc2OC)no1 | 1.3 | 1 | 13 | 0.9 | -30
c1ccc2nc(N3CCOCC3)c(N3CCOCC3)nc2c1 | 0.8 | 0.8 | 15 | 0.9 | 16
COc1ccc(-c2noc(-c3ccccc3-c3ccccc3)n2)cc1 | 0.8 | 0.9 | -5 | 1.1 | 16
CCOCCCNC(=O)C1CCCN1C(=O)NC1CCCCC1 (centres undefined) | 1 | 0.9 | -3 | 1 | 1
CC(=O)Nc1ccc2c(c1)C(=O)c1ccccc1C2=O | 0.4 | 0.8 | 30 | 0.7 | 63*
CCN(C1CCCCC1)S(=O)(=O)c1ccc(S(=O)(=O)N(CC(=O)Nc2ccccc2)C2CC2)cc1 | 0.3 | 0.6 | -14 | 1.1 | 68*
CN(Cc1ccccc1)C(=O)c1cccc(N2C(=O)NC3CC2(C)Oc2ccccc23)c1 (centres undefined) | 0.8 | 1.3 | 21 | 0.8 | 18
CCOC(=O)C(CC)(CC)/C(C)=N/NC(=O)CC#N | 0.8 | 1.3 | 72* | 0.3 | 20
CCOC(=O)c1c2ccc(OCC(=O)N/N=C/c3ccc(C)cc3)cc2n2ccccc12 | 0.3 | 1.2 | 36 | 0.6 | 65*
COc1ccccc1NC(=O)c1nn(-c2cccc(C(F)(F)F)c2)ccc1=O | 2.7* | 1.1 | -8 | 1.1 | -167
CCN(CC)C(=O)COc1ccc(Br)cc1Cl | 0.7 | 1 | 82* | 0.2 | 26
COc1ccccc1N1CSC2=C(C#N)C(c3ccc(SC)cc3)CC(=O)N2C1 (centres undefined) | 0.1 | 1.3 | 34 | 0.7 | 88*
COc1ccccc1S(=O)Cc1ccc(C(=O)NCc2ccccc2Cl)o1 (centres undefined) | 0.7 | 1 | 36 | 0.6 | 26
N/C(Cc1ccc([N+](=O)[O-])cc1)=N\OC(=O)C(c1ccccc1)c1ccccc1 | 0.5 | 0.8 | 29 | 0.7 | 54*
COc1cccc(C2CC(c3cccs3)Nc3ncnn32)c1 (centres undefined) | 1 | 0.9 | 32 | 0.7 | 0
CNc1sc(C(=O)c2ccc(F)cc2)c(N)c1-c1nc2ccccc2s1 | 1.1 | 0.9 | 3 | 1 | -6
COCC(=O)Nc1ccc(C)c(Cl)c1 | 1.1 | 1.1 | 23 | 0.8 | -11
